Calls of active or inactive are those of the source.
How the values were obtained:
[1] = binders of probe aFSTL3 on microarray, primary screen, stem cell growth factor project, biochemical, small-molecule microarray, fluorescence 635/667 (AID 1064); conditions: higher = more signal;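 also: measures binding of the biotinylated anti-FSTL3 antibody to printed compounds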
[2] = binders from COS7 lysate, DM2A8 probe, primary screen, torsin A project, cell lysate, small-molecule microarray, fluorescence 635/667 (AID 1065); conditions: higher = more signal, COS7 lysate expressing mutant human TOR1A
[3] = binders of probe aFGF2 on microarray, primary screen, stem cell growth factor project, biochemical, small-molecule microarray, fluorescence 635/667 (AID 1067); conditions: higher = more signal;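 also: measures binding of biotinylated aFGF2 protein to printed compounds on slides; z-score merges feature fluorescence and signal-to-noise across triplicate slides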
[4] = binders of probe aFGF10 on microarray, primary screen, stem cell growth factor project, biochemical, small-molecule microarray, fluorescence 635/667 (AID 1071); conditions: higher = more signal;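 also: score merges 667 nm spot intensity and signal to noise from triplicate slides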
[5] = molecular target: Neurogenic locus notch homolog protein 2 (Homo sapiens) (UniProt Q04721); test: Notch2 binders on small-molecule microarrays, primary screen, biochemical, small-molecule microarray, 635 nm fluorescence, stem cell growth factors (AID 1073); conditions: Notch2 binding, higher = more signal
[6] = molecular target: Pro-neuregulin-1, membrane-bound isoform (Homo sapiens) (UniProt Q02297); test: NRG1 binders on small-molecule microarrays, primary screen, psychiatric disease protein project, biochemical, small-molecule microarray, fluorescence 635/667 (AID 1075); conditions: NRG1 binding, 635 nm fluorescence, higher = more signal;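 also: score combines 667 nm spot fluorescence with signal to noise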
[7] = system: Neuregulin-1 EGF-like domain; test: binders of neuregulin-1 EGF-like domain, primary screen, biochemical, small-molecule microarray, 635 nm fluorescence (AID 1081); conditions: small-molecule microarray binding, higher = more signal;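 also: binding of the protein to compounds printed on small-molecule microarray slides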
[8] = FRG1 promoter luciferase signal modulators, primary screen, FRG1 inhibition for FSHD, cell-based, C2C12 myotubes, firefly/Renilla luciferase, luminescence (AID 1084); conditions: higher = more signal, called active from +8 up or from −8 down
[9] = binders of probe aFST on microarray, primary screen, stem cell growth factor project, biochemical, small-molecule microarray, fluorescence 635/667 (AID 1086); conditions: higher = more signal;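 also: score merges 667 nm fluorescence with signal-to-noise of each printed compound spot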
[10] = binders of probe aHhip on microarray, primary screen, stem cell growth factor project, biochemical, small-molecule microarray, fluorescence 635/667 (AID 1087); conditions: higher = more signal;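 also: score merges spot fluorescence at 667nm with spot signal to noise ratio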
[11] = system: PRMT1 (protein arginine N-methyltransferase 1); test: PRMT1 binders on small-molecule microarrays, primary screen, biochemical, small-molecule microarray, 635 nm fluorescence (AID 1088); conditions: small-molecule microarray binding, higher = more signal;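 also: binding of Prmt1 protein to compounds spotted on small-molecule microarray slides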
[12] = yeast growth modulation, basal conditions, primary screen, YJM789 clinical isolate, OD600, 24 h (AID 1089);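 also: growth of clinical yeast isolate S. cerevisiae YJM 789 seeded 1000 cells per well; test concentration not given here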; conditions: S. cerevisiae YJM789 growth, higher = more signal, called active from +8 up or from −8 down
[13] = fission yeast growth modulation, primary screen, strain 972, OD600, 24 h, no modulator (AID 1090);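 also: basal condition with compound alone and no growth modifier present; test concentration not given here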; conditions: S. pombe 972 growth, higher = more signal, called active from +8 up or from −8 down
[14] = S. cerevisiae growth modulation with rapamycin, primary screen, strain BY4716, OD600, 96 h (AID 1091); conditions: higher = more signal, called active from +8 up or from −8 down; also: test concentration not given here
[15] = molecular target: Torsin-1A-interacting protein 2 (Homo sapiens) (UniProt Q8NFQ8); test: LULL1 binders on small-molecule microarray, primary screen, cell lysate, human LULL1 lysate, 635/667 nm fluorescence (AID 1092); conditions: hLULL1 lysate binding, 635 nm fluorescence, higher = more signal;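 also: probe is lysate of COS7 cells overexpressing human LULL1; score merges per-feature 667 nm fluorescence with signal-to-noise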
[16] = E. coli growth modulation, two-sided OD650, primary screen, E. coli filamentation project, strain DRC41, 24 h (AID 1093); conditions: OD650, 24 h, higher = more signal, called active from +8 up or from −8 down;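 also: MC1000 strain lacking acrAB efflux and sulA so SOS filamentation is blocked; test concentration not given here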
[17] = small-molecule microarray binders of probe aLefty2, primary screen, biochemical, biotinylated probe, 635/667 nm fluorescence (AID 1094); conditions: higher = more signal;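 also: score merges spot fluorescence near 667 nm with spot signal-to-noise ratio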
[18] = system: Noggin (protein binding on small-molecule microarray); test: Noggin binders on small-molecule microarray, primary screen, biochemical, 635/667 nm fluorescence (AID 1095); conditions: 635 nm fluorescence, higher = more signal;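 also: score merges 667 nm feature fluorescence with signal to noise over triplicate slides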
[19] = molecular target: Neurogenic locus notch homolog protein 3 (Homo sapiens) (UniProt Q9UM47); test: NOTCH3 binders on small-molecule microarray, primary screen, biochemical, 635/667 nm fluorescence (AID 1096); conditions: NOTCH3 binding, 635 nm fluorescence, higher = more signal
[20] = small-molecule microarray binders of probe aEGFR, primary screen, biochemical, biotinylated probe, 635/667 nm fluorescence (AID 1097); conditions: higher = more signal;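 also: probe is a biotinylated anti-EGFR antibody binding compounds printed on slides; score combines fluorescence near 667 nm and signal to noise of each spot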

Sequence of Neurogenic locus notch homolog protein 2 (Homo sapiens) (Q04721 whole entry, looked up, canonical isoform): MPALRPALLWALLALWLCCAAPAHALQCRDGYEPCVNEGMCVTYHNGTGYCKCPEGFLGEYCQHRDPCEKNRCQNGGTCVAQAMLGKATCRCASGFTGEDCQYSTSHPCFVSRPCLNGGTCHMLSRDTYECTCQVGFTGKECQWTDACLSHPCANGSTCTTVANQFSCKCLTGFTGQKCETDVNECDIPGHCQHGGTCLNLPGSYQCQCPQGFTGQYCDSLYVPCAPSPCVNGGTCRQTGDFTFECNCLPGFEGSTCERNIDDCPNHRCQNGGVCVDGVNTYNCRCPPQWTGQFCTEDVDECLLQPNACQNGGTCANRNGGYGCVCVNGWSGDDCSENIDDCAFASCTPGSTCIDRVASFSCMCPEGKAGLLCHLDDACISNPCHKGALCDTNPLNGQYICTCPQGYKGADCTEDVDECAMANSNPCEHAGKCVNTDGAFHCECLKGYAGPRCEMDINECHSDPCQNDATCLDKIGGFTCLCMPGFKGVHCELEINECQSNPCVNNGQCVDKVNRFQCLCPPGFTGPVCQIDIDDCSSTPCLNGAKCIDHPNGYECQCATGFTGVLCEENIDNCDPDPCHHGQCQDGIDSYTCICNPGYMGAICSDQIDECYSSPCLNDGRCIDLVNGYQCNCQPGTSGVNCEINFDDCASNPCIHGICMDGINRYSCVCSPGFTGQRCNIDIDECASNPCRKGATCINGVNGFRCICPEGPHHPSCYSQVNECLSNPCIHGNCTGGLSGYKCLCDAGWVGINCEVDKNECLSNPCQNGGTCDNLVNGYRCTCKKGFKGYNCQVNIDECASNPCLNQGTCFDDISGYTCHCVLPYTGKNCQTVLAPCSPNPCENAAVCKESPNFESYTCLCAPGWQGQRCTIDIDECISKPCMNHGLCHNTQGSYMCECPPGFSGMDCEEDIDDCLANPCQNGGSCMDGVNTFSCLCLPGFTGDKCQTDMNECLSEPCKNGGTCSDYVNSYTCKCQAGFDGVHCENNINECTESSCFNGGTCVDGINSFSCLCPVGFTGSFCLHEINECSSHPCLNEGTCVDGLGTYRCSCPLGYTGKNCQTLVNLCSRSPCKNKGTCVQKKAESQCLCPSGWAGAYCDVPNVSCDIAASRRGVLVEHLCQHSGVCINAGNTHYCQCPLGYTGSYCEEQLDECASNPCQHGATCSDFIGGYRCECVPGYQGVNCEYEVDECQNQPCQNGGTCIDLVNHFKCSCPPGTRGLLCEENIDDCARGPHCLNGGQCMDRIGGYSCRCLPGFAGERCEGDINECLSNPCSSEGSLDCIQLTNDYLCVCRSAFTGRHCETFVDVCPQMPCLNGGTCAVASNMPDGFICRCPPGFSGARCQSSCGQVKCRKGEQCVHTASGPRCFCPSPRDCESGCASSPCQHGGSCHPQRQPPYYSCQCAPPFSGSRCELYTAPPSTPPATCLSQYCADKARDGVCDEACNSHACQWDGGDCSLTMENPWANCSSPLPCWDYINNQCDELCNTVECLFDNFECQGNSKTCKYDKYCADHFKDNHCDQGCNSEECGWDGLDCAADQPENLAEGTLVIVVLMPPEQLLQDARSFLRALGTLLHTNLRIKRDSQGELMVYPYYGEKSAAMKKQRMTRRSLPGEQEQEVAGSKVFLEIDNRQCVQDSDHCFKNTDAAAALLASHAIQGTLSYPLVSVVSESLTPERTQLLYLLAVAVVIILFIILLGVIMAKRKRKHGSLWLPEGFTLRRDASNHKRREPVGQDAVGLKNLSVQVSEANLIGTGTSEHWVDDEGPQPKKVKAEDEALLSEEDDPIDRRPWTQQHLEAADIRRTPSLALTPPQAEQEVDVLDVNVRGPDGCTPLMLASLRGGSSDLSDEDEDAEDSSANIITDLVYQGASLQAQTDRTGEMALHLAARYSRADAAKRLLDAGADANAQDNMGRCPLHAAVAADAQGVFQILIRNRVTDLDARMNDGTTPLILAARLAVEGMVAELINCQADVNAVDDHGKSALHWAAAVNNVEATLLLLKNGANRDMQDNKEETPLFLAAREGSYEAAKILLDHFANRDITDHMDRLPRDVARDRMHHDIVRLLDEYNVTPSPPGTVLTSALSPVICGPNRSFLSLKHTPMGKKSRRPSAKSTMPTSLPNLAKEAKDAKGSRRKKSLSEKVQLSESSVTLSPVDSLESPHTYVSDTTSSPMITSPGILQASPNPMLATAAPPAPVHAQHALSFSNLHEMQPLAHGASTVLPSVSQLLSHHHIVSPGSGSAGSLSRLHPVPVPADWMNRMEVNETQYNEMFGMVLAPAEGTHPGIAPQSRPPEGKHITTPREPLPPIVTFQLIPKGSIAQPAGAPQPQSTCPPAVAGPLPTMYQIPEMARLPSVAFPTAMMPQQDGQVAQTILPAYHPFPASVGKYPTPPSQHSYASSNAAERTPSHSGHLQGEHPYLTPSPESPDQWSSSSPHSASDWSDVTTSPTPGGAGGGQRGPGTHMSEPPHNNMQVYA
Sequence of Neurogenic locus notch homolog protein 3 (Homo sapiens) (Q9UM47 whole entry, looked up): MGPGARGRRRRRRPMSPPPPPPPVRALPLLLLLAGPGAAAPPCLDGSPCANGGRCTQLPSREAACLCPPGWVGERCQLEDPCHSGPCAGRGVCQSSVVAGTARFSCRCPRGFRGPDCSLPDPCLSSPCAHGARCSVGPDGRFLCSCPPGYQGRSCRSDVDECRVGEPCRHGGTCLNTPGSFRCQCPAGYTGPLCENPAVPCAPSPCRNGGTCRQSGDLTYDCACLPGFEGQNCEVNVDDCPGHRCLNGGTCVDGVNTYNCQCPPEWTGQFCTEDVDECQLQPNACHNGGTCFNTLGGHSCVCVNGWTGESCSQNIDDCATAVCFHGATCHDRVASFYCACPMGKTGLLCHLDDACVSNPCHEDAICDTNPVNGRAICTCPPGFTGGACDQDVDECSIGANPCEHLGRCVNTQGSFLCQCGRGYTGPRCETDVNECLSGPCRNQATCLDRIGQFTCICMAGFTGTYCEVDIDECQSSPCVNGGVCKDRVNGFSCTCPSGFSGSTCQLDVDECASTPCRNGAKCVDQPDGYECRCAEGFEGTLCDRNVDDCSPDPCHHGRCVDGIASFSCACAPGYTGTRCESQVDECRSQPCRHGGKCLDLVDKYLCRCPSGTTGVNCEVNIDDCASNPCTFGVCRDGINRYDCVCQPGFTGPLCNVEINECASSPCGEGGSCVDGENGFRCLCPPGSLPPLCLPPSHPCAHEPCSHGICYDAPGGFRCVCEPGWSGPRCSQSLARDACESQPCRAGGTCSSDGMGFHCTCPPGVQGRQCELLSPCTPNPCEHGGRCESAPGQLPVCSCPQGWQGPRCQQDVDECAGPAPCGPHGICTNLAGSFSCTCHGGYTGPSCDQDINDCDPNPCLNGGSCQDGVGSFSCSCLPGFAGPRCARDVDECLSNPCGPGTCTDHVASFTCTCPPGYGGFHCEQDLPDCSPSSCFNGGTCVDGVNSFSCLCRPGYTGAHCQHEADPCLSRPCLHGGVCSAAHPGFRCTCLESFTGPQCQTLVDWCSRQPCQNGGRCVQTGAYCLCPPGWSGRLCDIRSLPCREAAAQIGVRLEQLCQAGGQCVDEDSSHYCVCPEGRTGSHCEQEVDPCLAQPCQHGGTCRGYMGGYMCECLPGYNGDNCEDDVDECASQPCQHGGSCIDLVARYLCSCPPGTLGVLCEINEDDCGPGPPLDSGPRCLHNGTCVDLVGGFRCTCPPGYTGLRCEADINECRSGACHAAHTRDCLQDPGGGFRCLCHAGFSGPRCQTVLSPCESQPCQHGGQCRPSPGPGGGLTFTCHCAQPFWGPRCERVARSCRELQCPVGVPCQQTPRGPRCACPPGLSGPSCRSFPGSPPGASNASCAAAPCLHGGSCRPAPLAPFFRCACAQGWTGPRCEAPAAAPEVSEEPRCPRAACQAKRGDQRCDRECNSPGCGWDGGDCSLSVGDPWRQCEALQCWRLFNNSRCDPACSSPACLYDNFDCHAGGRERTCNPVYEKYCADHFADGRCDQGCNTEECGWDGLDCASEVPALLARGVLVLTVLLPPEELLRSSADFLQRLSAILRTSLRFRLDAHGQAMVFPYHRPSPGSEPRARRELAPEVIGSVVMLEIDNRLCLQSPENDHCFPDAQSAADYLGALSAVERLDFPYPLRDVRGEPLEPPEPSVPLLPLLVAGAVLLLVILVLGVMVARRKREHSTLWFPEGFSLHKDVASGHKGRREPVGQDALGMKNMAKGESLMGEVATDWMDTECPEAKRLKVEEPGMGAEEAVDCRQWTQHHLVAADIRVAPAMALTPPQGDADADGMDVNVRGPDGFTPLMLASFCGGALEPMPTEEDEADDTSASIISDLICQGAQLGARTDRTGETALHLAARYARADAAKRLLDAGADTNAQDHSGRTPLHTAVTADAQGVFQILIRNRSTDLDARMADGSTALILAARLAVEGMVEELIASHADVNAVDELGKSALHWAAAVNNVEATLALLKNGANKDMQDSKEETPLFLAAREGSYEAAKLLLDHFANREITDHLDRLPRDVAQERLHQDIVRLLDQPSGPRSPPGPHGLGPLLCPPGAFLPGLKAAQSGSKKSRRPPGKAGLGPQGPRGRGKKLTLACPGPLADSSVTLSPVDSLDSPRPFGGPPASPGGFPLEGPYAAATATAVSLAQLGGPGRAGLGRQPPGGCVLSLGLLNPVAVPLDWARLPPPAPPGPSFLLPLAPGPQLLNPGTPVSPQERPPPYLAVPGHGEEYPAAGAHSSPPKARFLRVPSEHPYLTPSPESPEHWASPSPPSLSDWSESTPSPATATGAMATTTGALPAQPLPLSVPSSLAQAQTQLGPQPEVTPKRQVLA

SMILES | composite z-score [1] | composite z-score [2] | composite z-score [3] | composite z-score [4] | composite z-score [5] | composite z-score [6] | composite z-score [7] | z-score [8] | composite z-score [9] | composite z-score [10] | composite z-score [11] | z-score [12] | z-score [13] | z-score [14] | composite z-score [15] | z-score [16] | composite z-score [17] | composite z-score [18] | composite z-score [19] | composite z-score [20]
[N-]=[N+]=NCc1ccccc1C[C@@]1(C(N)=O)N=C(c2ccc(OCCCO)cc2)O[C@@H]1c1ccccc1 | 0.218 | -0.173 | -0.0592 | -0.257 | 0.608 | 2.15 | 1.16 | -1.67 (inactive) | 0.249 | 0.107 | 1.56 | -0.144 (inactive) | 0.0313 (inactive) | 13.3 (active) | 3.59 | -0.412 (inactive) | 0.149 | -0.734 | -0.15 | -0.108
COCC(=C=CC[C@H](O)c1ccc(OCCO)cc1)CCO | -0.144 | 1.12 | -0.161 | 0.592 | 0.124 | 1.64 | 1.42 | 0.461 (inactive) | 0.0418 | -0.0618 | 1.18 | 0.028 (inactive) | -0.406 (inactive) | -0.274 (inactive) | 2.42 | 0.399 (inactive) | 0.106 | 1.21 | 0.227 | 0.0882
C=CCC(OC(C)=O)[C@@H]1[C@@H](N(Cc2cccc3ccccc23)C(=O)Cc2ccc(OC)cc2)c2cc(OCCCO)ccc2N1C(=O)c1ccc(-c2ccccc2)cc1 (stereo not given in full) | 0.112 | 0.0969 | -0.112 | -0.153 | -0.0051 | 0.497 | -0.359 | -1.39 (inactive) | 0.428 | -0.201 | 0.328 | 0.0338 (inactive) | 0.402 (inactive) | -0.962 (inactive) | 1.1 | -0.373 (inactive) | -0.206 | -0.424 | 0.0523 | -0.19
[N-]=[N+]=Nc1ccccc1C[C@]1(C(=O)NCC(O)CO)COC(c2ccc(OCCCO)cc2)=N1 (stereo not given in full) | 0.502 | 0.475 | 0.0154 | 0.859 | -0.33 | 1.43 | 1.14 | 2.1 (inactive) | 0.255 | -0.0994 | 0.149 | 0.887 (inactive) | -0.13 (inactive) | 0.69 (inactive) | 3.11 | 1.05 (inactive) | 0.23 | -0.906 | -1.26 | 0.58
CCOC(=O)C[C@H]1[C@H](OC(=O)c2cc3ccccc3oc2=O)[C@@H](NC(=O)CC(C)C)c2cc(OCCCO)ccc2N1C(=O)c1ccc2ccccc2n1 | -0.444 | 0.304 | -0.132 | 0.945 | 1.09 | 0.594 | 1.1 | 0.159 (inactive) | 0.252 | -0.199 | 1.04 | 0.475 (inactive) | 0.376 (inactive) | 0.665 (inactive) | 1.09 | -0.588 (inactive) | -0.0916 | 0.746 | 0.982 | 0.326
O=C1OCCC/C=C\[C@H]2OC34C=CCN(c5ccc6ccccc6c5)C(=O)[C@H]3N(CCO)C(=O)[C@@H]4C12 (stereo not given in full) | 0.24 | -0.514 | -0.159 | -0.818 | -1.23 | 1.6 | 1.04 | 0.751 (inactive) | -0.667 | -0.423 | -0.352 | 0.0709 (inactive) | -0.224 (inactive) | 0.341 (inactive) | 0.25 | 0.491 (inactive) | -0.14 | -1.79 | -0.858 | -0.335
CCCCC(=C=CC[C@H](O)c1ccc(OCCO)cc1)CCO | -0.253 | -0.0707 | -0.114 | -0.161 | -0.425 | 1.48 | 0.66 | -0.572 (inactive) | -0.493 | 0.0156 | -0.0461 | -0.879 (inactive) | -0.982 (inactive) | -1.02 (inactive) | 2.24 | -0.0915 (inactive) | -0.179 | -0.124 | -0.65 | -0.232
CCCCC(CC)C(O)C1C=CC2C(=O)N(c3ccccc3)C(=O)C2N1Nc1ccccc1F (stereo not given) | 0.0758 | 0.39 | 0.151 | 0.972 | 1.54 | -0.144 | 1.21 | 0.39 (inactive) | 0.727 | -0.123 | 1.53 | -0.802 (inactive) | 1.53 (inactive) | 0.314 (inactive) | 2.64 | 0.379 (inactive) | 0.222 | 0.0782 | 0.822 | -0.162
Cn1cccc1C(O)C1C=CC2C(=O)N(c3ccccc3)C(=O)C2N1Nc1ccccc1 (stereo not given) | -0.236 | 0.401 | 0.137 | 0.925 | 1.71 | 1.91 | 1.17 | 0.687 (inactive) | 0.706 | -0.136 | 1.56 | 0.537 (inactive) | 0.445 (inactive) | 0.566 (inactive) | 3.37 | -0.598 (inactive) | 0.27 | 0.781 | 1.02 | 0.0651
CC(C)C(O)C1C=CC2C(=O)N(c3ccccc3)C(=O)C2N1Nc1ccccc1 (stereo not given) | -0.393 | 0.466 | 0.0293 | 0.79 | 1.49 | 1.24 | 1.39 | 0.33 (inactive) | 1.53 | 0.158 | 1.34 | 0.0864 (inactive) | -2.24 (inactive) | 0.108 (inactive) | 3.42 | -0.304 (inactive) | 0.0436 | 0.948 | 1.07 | -0.0023
